# From PubChem
# Sampled rows, rich in hits. Any-hit rate of the full collection: about 11%.
# Vaccinia Venus: inhibitors of vaccinia virus (Venus reporter); Vaccinia virus Venus reporter expression, fluorescence; Potency, µM (titrated, usually from 36.5 µM), inactives show at the highest dose activity change, negative = inhibition, most hits filed as inhibitors; 330,000 compounds, 0.46% hits; AID 720580; calls by dose curve; tested in A549 cells; further: potency means the concentration at half of the fitted maximal effect; on the % scale 0 is the no-effect control and ±100 the full control effect; nearly all actives have a fitted effect of over 30% in size
# Pf growth 48h: inhibits P. falciparum growth in the first generation, 48 h; P. falciparum luciferase growth in erythrocytes, 48 h; Potency, µM (top dose mostly 28.7 µM), for the others: at the top dose activity change, negative = inhibition, most hits filed as inhibitors; 310,000 compounds, 5.9% hits; AID 504832; further: potency means the concentration at half of the fitted maximal effect; on the % scale 0 is the no-effect control and ±100 the full control effect
#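 Luciferase-expressing parasites in RBCs, 2% Hct / 0.1% parasitemia final; RPMI 1640 + 0.5% Albumax; 37 C, 5% CO2, one generation; luminescence read-out, lower signal = inhibition.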
# VACV mCherry inh: vaccinia inhibition (mCherry reporter); Vaccinia virus mCherry reporter infection, fluorescence; Potency, µM (titrated, usually from 36.5 µM), without a hit: top-dose activity change, negative = inhibition, most hits filed as inhibitors; 310,000 compounds, 0.63% hits; calls by dose curve; tested in A549 cells; further: potency means the concentration at half of the fitted maximal effect; on the % scale 0 is the no-effect control and ±100 the full control effect; nearly all actives have a fitted effect of over 35% in size
# Pf growth 96h: P. falciparum growth inhibition at 96 hour, primary screen for plastid delayed-death inhibitors | P. falciparum luciferase reporter growth, 96 h | Potency, µM (doses to about 28.7 µM), for inactives: at the highest dose activity change, negative = inhibition, hits mostly inhibitors | 320,000 compounds, 6.9% hits | AID 504834; further: potency means the concentration at half of the fitted maximal effect; on the % scale 0 is the no-effect control and ±100 the full control effect
#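 Delayed-death screen, second-generation endpoint: infected erythrocytes, 2% hematocrit, 0.05% parasitemia final; 96 hours at 37 C, 5% CO2; luciferase detection reagent; luminescence decrease equals reduced growth.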
# NS1 inh: influenza NS1 inhibition. Potency, µM (top dose mostly 46.1 µM), for inactives: at the highest dose activity, positive = more growth. 270,000 compounds, 0.4% hits; calls by dose curve; further: potency means the concentration at half of the fitted maximal effect; actives are rising curves; nearly all actives have a fitted effect of over 50% in size
#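 OD600 was taken as the measure of yeast growth restored by compound in an NS1-expressing S. cerevisiae strain. Cells had been washed out of glucose medium and diluted 1:100 into galactose -URA medium, pH 6.0.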
# HCV inh: blocks hepatitis C virus; Huh7.5.1 HCVcc-Cre infection, luciferase reporter, 44 h; Potency, µM (highest dose often 41.8 µM), for inactives: at the highest dose activity change, negative = inhibition, most hits filed as inhibitors; 340,000 compounds, 3.4% hits; further: potency means the concentration at half of the fitted maximal effect; on the % scale 0 is the no-effect control and ±100 the full control effect
#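 Luciferase read-out (15 sec integration) after a 15 min room-temperature substrate step quantifies HCVcc-Cre infection. Cells, 1,000 per well, had compound added 4 h post-plating, then virus at ~0.5 moi, and were cultured 44 h.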
# NS1 inh valid: validation of influenza NS1 protein function inhibitors; shares compounds with NS1 inh; influenza NS1 function cell assay, 15-point titration; activity change, negative = inhibition, % at 32.9 µM; 1,400 tested, under 10 active; AID 492980; calls by dose curve; further: 0% is about no effect
# An asterisk follows results filed as active; i = inactive; u = inconclusive; x = no result given; [ ] = dose if it differs, or a comment. Unless noted, the call rests on the fitted dose curve; in most records, active means well fitted inhibition curve with a large enough effect; inconclusive means small, poorly fitted or top-dose-only effect, or another doubt; inactive means no such curve, though single readings can be large or run the other way.
SMILES,Vaccinia Venus,Pf growth 48h,VACV mCherry inh,Pf growth 96h,NS1 inh,HCV inh,NS1 inh valid
COc1ccccc1C(=O)NNC(=S)NC(=O)c1sc2ccccc2c1Cl,-19.3%,11.9%,-13.9%,u,u,1.5%,u
CCOC(=O)N1CCN(S(=O)(=O)c2ccc(C(=O)NNc3nc4c(C)cccc4s3)cc2)CC1,-19.7%,u,-10.5%,u,10µM*,u,u
COc1ccc(-c2nc(NC(=O)C3CC(=O)N(c4ccc5c(c4)OCCO5)C3)sc2C)cc1 (stereo unspecified),u,30.7%,u,u,11.2µM*,u,7.0
O=C1C(c2ccncc2)=C(O)c2ccccc21,-20.5%,132.5%,x,-6.6%,0.251µM*,-0.4%,-3.2
COc1cc(/C=C/C(=O)O)cc(OC)c1,-5.6%,31.3%,-11.4%,35.4%,-32.0%,15.6%,x
CCOC(=O)C(C)CC(C)C(=O)N1CCOCCOCCN(C(=O)C(C)CC(C)C(=O)OCC)CCOCC1 (stereo unspecified),x,u,x,27.4%,3.8%,-4.2%,x
O=C(CSc1nnc2ccc(-c3cccnc3)nn12)Nc1ccc(F)cc1,-6.6%,0.1%,-10.9%,u,x,2.2%[8.37 µM],x
Cc1ccccc1-n1c(=O)cc(NCc2ccc3c(c2)OCO3)[nH]c1=O,x,9.28µM*,x,u,u,6.4%,10.0
Cc1ccc(CN(c2ccc(C(=O)NCc3ccc4c(c3)OCO4)cc2)S(C)(=O)=O)cc1,x,-29.4%,x,x,3.7%,-2.0%,x
O=C(CSCC(=O)N1CCCCC1)Nc1nc(-c2ccc(Cl)s2)cs1,u,x,u,37.0%,-74.4%,-14.0%,x
Cc1ccc(NC(=O)C(Nc2cccc(C)c2)c2ccccc2)cc1 (stereo unspecified),-18.5%,-26.1%,-8.8%,u,u,0.9%,u
CN1C/C(=C/c2ccsc2)C(=O)/C(=C/c2ccsc2)C1,u,2.1%,u,u,-10.6%,u,x
CC(=O)c1ccc(N2CCN(C(=O)C3CCN(S(=O)(=O)c4cn(C)cn4)CC3)CC2)cc1,-6.2%,x,-10.2%,x,x,x,x
COc1ccc(CNC(=O)CCc2c(C)nc3ncnn3c2C)cc1,x,-28.2%,x,u,5.01µM*,4.5%,-0.3
O=C(NCc1ccco1)C1CCCN(S(=O)(=O)c2ccc(-n3cnnn3)cc2)C1 (stereo unspecified),-4.8%,-15.9%,-11.8%,u,3.98µM*,17.3%,22.7
CCc1nnc(NC(=O)c2cc(C)oc2C)s1,-17.9%,-3.5%,-3.9%,-15.1%,1.1%,9.9%,x
Cc1ccc(COc2ccsc2-c2n[nH]c(=S)n2C)cc1,x,-28.3%,x,0.0%,-4.0%,10.4%,x
O=C(Nc1nccs1)c1ccc(Cl)c([N+](=O)[O-])c1,x,8.9%,x,-4.1%,-25.0%,-12.6%,x
CCOC(=O)C1=C(C)Nc2sc(C(=O)c3ccc(C)cc3)c(N)c2C1c1ccc(C(=O)OC)cc1 (stereo unspecified),-8.6%,11.7µM*,-8.3%,5.22µM*,10µM*,u,26.8
Cc1cccc(NC(=O)NCc2ccc3c(c2)cc(C)n3C)c1,18.0%,u,-8.0%,10.4µM*,11.2µM*,-11.9%,12.7
COc1cccc(C(c2c(O)cc(C)n(Cc3ccco3)c2=O)N2CCC(C)CC2)c1 (stereo unspecified),-8.9%,x,-8.6%,x,x,x,x
O=C(CC1NCCNC1=O)Nc1ccc2c(c1)OCO2 (stereo unspecified),-15.3%,x,-15.7%,4.8%,1.12µM*,25.7%,5.5
COc1ccc(S(=O)(=O)N2CCC(N3CCCCC3)CC2)cc1,-0.6%,56.6%,u,46.0%,1.12µM*,-20.9%,11.3
CCC/C(=N/NC(=O)c1ccc2c(c1)OCO2)c1cccs1,-3.0%,78.4%,-5.6%,u,u,21.8%,-15.4
CCOC(=O)N1CCN(S(=O)(=O)c2ccc(C(=O)NNc3nc4ccc(Cl)cc4s3)cc2)CC1,u,0.0%,u,u,7.94µM*,7.08µM*,-16.2
SMILES,Vaccinia Venus,Pf growth 48h,VACV mCherry inh,Pf growth 96h,NS1 inh,HCV inh,NS1 inh valid
Cc1cccc(NC(=O)C2CCCN2C(=O)OCc2ccccc2)c1 (stereo unspecified),-10.5%,u,i,31.1%,x,0.3%,x
COC(=O)[C@@]1(Cc2ccc(F)cc2)[C@H]2c3cc(C(=O)N4CCCC4)n(Cc4ccc(C(F)(F)F)nc4)c3C[C@H]2CN1C(=O)c1ccccc1,u,u,-10.2%,2.08µM*,11.2µM*,u,3.0
COCCNC(=O)C1(C)CCCN(CCC(=O)c2ccc(Br)cc2)C1 (stereo unspecified),-2.8%,x,-3.1%,x,x,x,x
CN(C)S(=O)(=O)c1ccc(N2CCCC2)c(C(=O)Nc2nc3c(ccc4ccccc43)s2)c1,0.0%,u,i,13.1µM*,14.1µM*,u,-6.9
CCC(C(=O)Nc1ccc(C(=O)O)cc1NC(=O)C(CC)c1ccccc1)c1ccccc1 (stereo unspecified),x,-7.0%,x,2.0%,11.2µM*,18.2%,6.1
CCN(CC)S(=O)(=O)c1ccc(N2CCOCC2)c(NC(=O)C2CC2)c1,-3.7%,u,-7.7%,u,x,u,x
Fc1ccc(NCc2cccnc2)cc1,x,x,x,u,7.3%,8.0%,x
CN(c1ccc(OCC(=O)OCC(=O)Nc2ccccc2)cc1)S(=O)(=O)c1ccc(F)cc1,-8.5%,-10.6%,-5.2%,0.3%,-49.2%,7.4%,x
COc1cc(/C=C2\C(=O)NC(=O)N(c3ccccc3)C2=O)cc(OC)c1OC,-6.4%,15.8%,x,u,7.94µM*,12.2%,11.2
Cc1cc(C)cc(NC(=S)NCc2cccn2C)c1,x,u,x,u,10µM*,u,-5.9
C[C@@H](C(=O)Nc1ccc2ccccc2c1)[C@@H]1C[C@@]1(C)[C@@H](N)c1ccccc1,-17.8%,x,-22.5%,x,x,-10.4%,x
CCOC(=O)C1(CC2CCCCO2)CCN(C2CCSCC2)CC1 (stereo unspecified),4.8%,u,-22.3%,21.7%,-2.5%,2.8%,x
COc1ccc(-c2nc(=S)c3c([nH]2)Oc2ccc(C)cc2C3)cc1O,-11.5%,-1.4%,-16.8%,u,10µM*,3.0%,-5.7
COc1ccccc1C1N(c2ccc(Cl)cc2)C(=O)C2CCCN21 (stereo unspecified),x,-28.8%,x,40.9%,11.2µM*,-18.9%,-21.3
O=C(c1ccc(CS(=O)(=O)c2ccc(Br)cc2)o1)N1CCN(C2CCCCC2)CC1,x,x,x,24.2%,u,x,x
CCN(CC)c1nc2c3c(nc4c(c3c1C#N)CC(=O)N4c1ccc(Cl)cc1)NC(C)=N2,16.2%,16.5µM*,i,4.65µM*,14.1µM*,u,28.8
CCc1ccc(NC(=O)CSc2nnc(C)c(=O)n2N)cc1,-7.8%,-5.3%,i,16.8%,18.0%,0.9%,x
COc1ccccc1NC(=O)CSc1nc(O)cc(=O)n1-c1ccccc1OC,x,3.29µM*,x,x,10µM*,15.4%,38.7
